Reference: PubChem BioAssay AID463173 (ICCB-Longwood Screening Facility, Harvard Medical School, 2010)
Among all 52,000 compounds or so, about 1,700 (3.3%) were called active. The sample holds actives, similar compounds and a random draw of the others, so the mix is not that of the screen. Rule as the data show it: active = survival mostly below about 52% (no sharp cut-off); inactive = mostly above about 56%.

Tested on: Wild type
Assay: S. aureus survival, RN4220 and DeltatarO strains – OD600, teichoic acid synthesis inhibitors, primary screen (AID 463173)
Conditions: S. aureus RN4220 wild type/DeltatarO growth, OD600, 18 h, active compounds read low, screened at 18.75 µg/mL (by protocol)

Q: With `CC(C)CCSc1nnc2n(-c3ccccc3)c(=O)c3c4c(sc3n12)CC(C)CC4` (stereo unspecified) as the compound, how does the survival read?
A: Its survival is 76% (inactive).

Q: Which survival does the source give for `O=C(Nc1cccc(C(F)(F)F)c1)N1CC2CCCN2c2ccccc21` (stereo unspecified) here?
A: The survival was 55% (inactive).

Q: How did the survival turn out when `Cc1cc(OCC(=O)NC(Cc2c[nH]c3ccccc23)C(=O)O)ccc1Cl` (stereo unspecified) was run?
A: The survival was 69% (inactive).

Q: For `Cc1c(Cl)cccc1NC(=O)Cn1nnc(-c2nc(-c3ccccc3)no2)c1N`, which survival is on record?
A: The survival was 55% (inactive).

Q: For `COc1ccc(CCNC(=O)c2ccc3c(c2)nc2n3CCCCC2)cc1OC`, which survival is on record?
A: Its survival is 84% (inactive).

Q: For `CCc1ccc(NC(=O)CC2C(=O)OCCN2CC)cc1` (stereo unspecified), which survival is on record?
A: The survival was -15% (active).

Q: For `Cc1cc(C)cc(NS(=O)(=O)c2ccc3c(c2)OCC(C(=O)N2CCCC2)O3)c1` (stereo unspecified), which survival is on record?
A: The survival was 78% (inactive).

Q: With `CCCC(=O)Nc1cccc(-c2nc3ncccc3o2)c1` as the compound, how does the survival read?
A: Its survival is 88% (inactive).

Q: With `CC(C)c1cc(-c2nc(-c3ccccc3)no2)n[nH]1` as the compound, how does the survival read?
A: Its survival is 71% (inactive).

Q: Which survival does the source give for `O=C(NCCCN1CCN(c2cccc(Cl)c2)CC1)c1cnn(-c2ccc(F)cc2)c1-n1cccc1` here?
A: Its survival is 0% (active).

Q: `CCCCN1CC(c2nc3ccccc3n2CCCCOc2ccc(C)c(C)c2)CC1=O` (stereo unspecified) was tested. Which survival did it give?
A: The survival was 24% (inactive).

Q: `Cc1ccccc1CNC(=O)C(=O)NCC(c1cccs1)S(=O)(=O)c1ccc(Cl)cc1` (stereo unspecified) was tested. Which survival did it give?
A: Its survival is 74% (inactive).

Q: For `COc1ccc(-c2cc(C(=O)Oc3cccc(C)c3)c3ccccc3n2)cc1`, which survival is on record?
A: The survival was 3% (active).

Q: How did the survival turn out when `O=C(Nc1cc(Cl)ccc1Cl)c1cc(S(=O)(=O)NCCc2ccccc2)ccc1F` was run?
A: Its survival is 133% (inactive).

Q: How did the survival turn out when `CCc1cccc(C)c1NC(=O)CN1CCCN(Cc2ccc(C)cc2)S1(=O)=O` was run?
A: The survival was 0% (active).

Q: With `O=C(Nc1cccc(Cl)c1)c1cc2c(=O)[nH]c3ccccc3c2s1` as the compound, how does the survival read?
A: The survival was 63% (inactive).

Q: `Cc1ccc(-n2ncc3c(Nc4ccc5c(c4)OCCO5)ncnc32)cc1C` was tested. Which survival did it give?
A: Its survival is 100% (inactive).

Q: With `Cn1c(-c2ccccc2)cnc1NCc1ccccc1O` as the compound, how does the survival read?
A: Its survival is 60% (inactive).

Q: With `CC1=C(C(=O)Nc2cc(Cl)ccc2C)C(c2sccc2C)n2ncnc2N1` (stereo unspecified) as the compound, how does the survival read?
A: Its survival is 47% (inactive).

Q: `CN(C)CCn1c2c(c(SCC(=O)Nc3ccc(F)cc3F)nc1=O)CCC2` was tested. Which survival did it give?
A: The survival was 83% (inactive).

Q: How did the survival turn out when `COc1ccc(-c2cc(C(=O)Oc3cccc(C)c3)c3cc(C)ccc3n2)cc1` was run?
A: Its survival is 19% (inactive).

Q: `CCc1nc(SCc2ccccc2)[nH]c(=O)c1C` was tested. Which survival did it give?
A: Its survival is 102% (inactive).

Q: How did the survival turn out when `CCOc1ccc(CNC(=O)c2cc3c(=O)n(C)c4ccccc4c3s2)cc1` was run?
A: Its survival is 84% (inactive).

Q: How did the survival turn out when `CCOC(=O)c1ccc(CN(Cc2ccc(F)cc2)S(=O)(=O)c2ccc(F)cc2)cc1` was run?
A: The survival was 68% (inactive).

Q: Which survival does the source give for `CC(C)Sc1nc2sc3c(c2c(=O)n1Cc1ccccc1)CCCC3` here?
A: The survival was 5% (active).

Q: For `CCOC(=O)C1CCCN(C(=O)c2ccc(C)c(NC(=O)c3nsc4ccccc34)c2)C1` (stereo unspecified), which survival is on record?
A: Its survival is 123% (inactive).
